Assay outcomes as filed in PubChem BioAssay.
FMDV Renilla: antivirals against foot and mouth disease virus replicon; Potency, µM (top dose mostly 57.5 µM), most hits filed as inhibitors; FMDV replicon cells, Renilla luciferase signal; 120,000 compounds, 0.32% hits; AID 1745857; also: nearly all actives have a fitted effect of over 55% in size
FMDV antiviral: shows antiviral activity against foot and mouth disease virus; FMDV antiviral cell assay, firefly luciferase signal; Potency, µM (titrated, usually from 57.5 µM), most hits filed as inhibitors; 120,000 compounds, 0.23% hits; AID 1745856; also: nearly all actives have a fitted effect of over 60% in size
Each line names hits and unclear results; the compound was inactive in the other large screens. Most compounds without a hit are left out; they make up all but 0.51% or so of the library. Calls follow the shape of the full dose curve.

COc1ccc(Br)cc1/C=C/C(=O)Oc1ccc(C2CCCCC2)cc1	none
CCn1c(C)c(C(=O)NCc2ccccc2)c2cc(OC)ccc21	none
O=C(Nc1ccc(OC(F)F)cc1)c1ccc2ccccc2n1	none
Cc1cccc(-n2nnnc2Sc2nnnn2-c2ccccc2)c1C	FMDV Renilla inconclusive
CCOCN(C(=O)Cn1c(C)nc2ccccc21)c1c(C)cccc1CC	none
Cc1ccc(-n2nc(CO)c(C(=O)NCC(c3ccccc3)c3ccccc3)n2)cc1	none
O=C(NCc1cccs1)c1nn(-c2ccccc2Cl)nc1CO	FMDV antiviral inconclusive
O=C(O)c1ccc(/C=C/c2nc3cc(Cl)ccc3o2)cc1	none
CC(C)n1nc(C(=O)Nc2ccc(Br)cc2F)c2ccccc2c1=O	none
CCOC(=O)C(NC(=O)/C=C/c1ccccc1Br)C(=O)OCC	none
C#CCN1CCCCC1C(=O)NCC1CCCCC1 (configuration not stated)	FMDV antiviral inconclusive
Cc1nc2nncn2c(NCc2ccc(Cl)cc2)c1C	FMDV Renilla 1.41µM, FMDV antiviral inconclusive
Cc1[nH]c2ccccc2c1C(=O)C(C)OC(=O)c1ccc2c(c1)NC(=O)CS2 (configuration not stated)	FMDV Renilla inconclusive, FMDV antiviral 35.5µM
Cn1c(=O)c2c(nc(NCc3ccco3)n2Cc2ccccc2)n(C)c1=O	FMDV Renilla inconclusive, FMDV antiviral 15.8µM
CC(=O)c1c(C)[nH]c(C(=O)C(C)Sc2ccccc2Br)c1C (configuration not stated)	FMDV antiviral 25.1µM
Cc1cc(C)c(S(=O)(=O)N2CCCC2c2cc(C(C)C)on2)c(C)c1 (configuration not stated)	none
CC(=O)N1c2c(cc(Br)cc2S(=O)(=O)Nc2ccc(OC(F)(F)F)cc2)CC1C (configuration not stated)	FMDV antiviral inconclusive
COc1ccccc1OC(C)C(=O)Nc1ccc(OC)c2ncccc12 (configuration not stated)	none
Cc1ccc2nc(-c3ccccc3C)cc(C(=O)O)c2c1	FMDV Renilla inconclusive
O=C(Cc1c[nH]c2ccccc12)OCc1ccccc1Cl	none
CCn1nccc1-c1cc(C(=O)O)c2cc(C)cc(C)c2n1	none
Cc1cc(C(=O)N2CCN(c3cccc(C(F)(F)F)c3)CC2)cs1	none
CCOc1ccc(C(C)NC(=O)OC)cc1 (configuration not stated)	none
CCN(CC)C(=O)/C=C/c1cccs1	none
COc1cc2c(cc1OC)C(C)N(S(=O)(=O)c1ccc(Cl)c(Cl)c1)CC2 (configuration not stated)	none
CCCn1c(NCc2ccc(C)cc2)nc2c1c(=O)n(C)c(=O)n2C	FMDV Renilla 28.2µM, FMDV antiviral inconclusive
Cc1ccc(CNC(=O)/C(C#N)=C/c2ccccc2OCc2cccc(C(F)(F)F)c2)cc1	none
CCOc1ccc2nc(N(Cc3cccnc3)C(=O)c3cccs3)sc2c1	none
Cn1c(=O)c2c(nc(Br)n2CC(=O)c2ccc(F)cc2)n(C)c1=O	none
Cc1ccccc1-n1nc(CO)c(C(=O)NCC(c2ccccc2)c2ccccc2)n1	FMDV Renilla 8.91µM, FMDV antiviral inconclusive
Cc1ccc(Nc2nc(C(=O)N3CCC(C(=O)NCc4ccccc4)CC3)cs2)cc1	none
CCOc1cc(C(=O)NNC(=O)C2CCCCC2)ccc1OC(F)F	none
CCCCOc1ccc(C(=O)NCCS(=O)(=O)N2CCN(c3ccc(F)cc3)CC2)cc1	none
CC(NC(=O)c1ccccc1NC(=O)c1nn(C)c(=O)c2ccccc12)c1ccccc1 (configuration not stated)	FMDV Renilla 4.47µM, FMDV antiviral 3.55µM
COc1ccc(C(=O)NCCc2csc(-c3ccc(Cl)cc3)n2)cc1	none
CSc1ccc(C2CC(=O)Nc3nc(N)sc32)cc1 (configuration not stated)	none
COc1ccc(-c2c(C)c3cc(OS(=O)(=O)c4ccc(C)cc4)ccc3oc2=O)cc1	FMDV Renilla inconclusive
O=C(Nc1ccc(Br)cc1)c1ccc(F)c(S(=O)(=O)N2CCc3ccccc32)c1	FMDV Renilla inconclusive, FMDV antiviral 11.2µM
O=C(O)CCCCCCCCCCc1ccc(C(=O)O)s1	none
Cc1cccc(N2CCN(C(=O)CCCCn3c(=O)[nH]c4ccsc4c3=O)CC2)c1C	FMDV antiviral 14.1µM
Cc1ccc(Nc2nc3ccccc3nc2NS(=O)(=O)c2cccs2)cc1	none
CN(Cc1ccsc1)C(=O)CSc1nnc(COc2ccc(Cl)cc2)n1C	none
COc1cccc(N2CCN(C(C(=O)O)c3c[nH]c4ccc(NC(=O)CCC(=O)O)cc34)CC2)c1 (configuration not stated)	none
C=CCOc1ccc(/C=C(\C)[N+](=O)[O-])cc1OC	FMDV Renilla 32µM, FMDV antiviral inconclusive
CCc1c(C)sc(NC(=O)C(F)(F)C(F)(F)C(F)(F)F)c1C#N	FMDV Renilla 10µM, FMDV antiviral inconclusive
Cc1[nH]c(=O)nc(SCC(=O)Nc2ccc(F)cc2Cl)c1C#N	none
COc1ccc(NC(=O)CCc2c(C)nc3cc(-c4cccc(F)c4)nn3c2C)cc1Cl	FMDV antiviral 28.2µM
Cc1ccc(-n2nnnc2Sc2nnnn2-c2ccccc2)c(C)c1	FMDV Renilla 25µM, FMDV antiviral inconclusive
Cc1cc(C)cc(NC(=O)C2CCN(c3nnc(-n4c(C)ccc4C)s3)CC2)c1	none
CCc1ccccc1Nc1nn2c(=O)c3ccc(C(=O)NC(C)c4ccccc4)cc3nc2s1 (configuration not stated)	FMDV Renilla inconclusive, FMDV antiviral 11.2µM
CC(Oc1ccc(F)cc1)C(=O)Nc1nc(-c2ccc(F)cc2)ns1 (configuration not stated)	FMDV Renilla 22.4µM, FMDV antiviral 22.4µM
Cc1ccc(C(=O)NC(c2ccccc2)c2ccc(C)c(C)c2)cn1 (configuration not stated)	none
O=C(Nc1ccncc1)c1ccc(-c2ccccc2)cc1	FMDV Renilla 3.16µM
COc1cc(C)cc2oc(=O)c(CC(=O)Nc3cccc(Cl)c3)c(C)c12	none
CCN(CC)C(=O)c1ccc(NC(=O)c2cc3ccc(OC)cc3nc2C)cc1	none
CCOc1ccc(-c2cc(C(=O)Nc3nnc(CC)s3)no2)cc1	none
COc1ccc(CNc2cc(-c3ccc(OC)cc3)nc3nncn23)cc1	none
COc1ccc(CCNCc2ccc(Cl)cc2)cc1	FMDV Renilla 8.91µM
COc1ccc(C(=O)/C(=C/c2ccccn2)c2nc3ccccc3o2)cc1	FMDV Renilla 28µM
COC1CC(OC2CCC3(/C=N/O)[C@H]4CCC5(C)C(C6=CC(=O)OC6)CCC5(O)[C@@H]4CCC3(O)C2)OC(C)C1O (some centres not stated)	FMDV Renilla 0.355µM, FMDV antiviral inconclusive
CCCN(CC(=O)Nc1ccc(S(=O)(=O)N2CCCCC2)cc1)Cc1nnc(-c2ccco2)o1	none
COc1ccc2cnn(CC(=O)Nc3cccc(Br)c3)c(=O)c2c1OC	none
CC1CC(C)CN(CC(=O)O)C1 (configuration not stated)	none
CCc1ccc(-c2nc(C)c(C(C)=O)s2)cc1	none
CC(=O)Nc1ccc(C23CC4CC(CC(Cl)(C4)C2)C3)cc1	none
O=[N+]([O-])c1cccc(CON=C2CCC3(CC2)OCCO3)c1	FMDV antiviral 2µM
O=C(O)c1ccccc1C(=O)/C=C/c1ccc(Cl)cc1	FMDV Renilla 28.2µM
O=C(Nc1cccnc1)C1=C(c2ccccc2)S(=O)(=O)CCO1	FMDV Renilla 25.1µM, FMDV antiviral inconclusive
Cc1nc2nncn2c(NCc2ccc(F)cc2)c1C	FMDV Renilla 8.91µM, FMDV antiviral inconclusive
COc1ccc(/C=C(/C#N)c2nc3ccccc3[nH]2)cc1	none
S=C(NCCc1ccccc1)Nc1cccc(Cl)c1	none
Cc1ccccc1NC(=O)c1sc2nc3c(cc2c1N)CN(Cc1ccccc1)CC3	FMDV Renilla inconclusive
CNC(=O)C(C)Sc1cc(-c2ccccc2)c2ccc(OC)cc2n1 (configuration not stated)	none
CCc1cc2c(=O)c(Oc3ccc(F)cc3)c(C(F)(F)F)oc2cc1OC(C)=O	FMDV Renilla 10µM, FMDV antiviral 14.1µM
